TRHR ag – TRH receptor (human) agonism; P34981; TRHR cells, calcium flux fluo-8, FDSS agonist mode; activation, % at 2 µM; 360,000 compounds, 0.18% hits; AID 493084; further: 0% is about no effect
Target sequence (P34981 whole entry, looked up): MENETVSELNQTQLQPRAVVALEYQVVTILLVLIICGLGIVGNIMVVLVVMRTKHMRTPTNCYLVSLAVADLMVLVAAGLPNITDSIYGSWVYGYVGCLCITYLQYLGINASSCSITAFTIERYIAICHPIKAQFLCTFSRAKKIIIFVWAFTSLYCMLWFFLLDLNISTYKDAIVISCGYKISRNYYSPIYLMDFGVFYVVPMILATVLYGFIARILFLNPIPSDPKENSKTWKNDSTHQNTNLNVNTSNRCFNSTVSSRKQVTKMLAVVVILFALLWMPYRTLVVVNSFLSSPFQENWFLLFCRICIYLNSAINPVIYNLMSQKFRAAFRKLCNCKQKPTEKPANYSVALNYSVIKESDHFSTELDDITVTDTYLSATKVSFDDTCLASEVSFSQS
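Read-out: compound-evoked intracellular calcium rise in TRHR cells, fluo-8 dye, kinetic FDSS fluorescence at 1 s/cycle following a 10-cycle baseline. Cells cultured overnight before dye loading (30 min–1.5 h, RT).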
TRHR PAM – allosterically enhances the human TRH receptor; TRHR cells, fluo-8 calcium fluorescence, EC20 TRH enhancement; enhancement, % at 2 µM; 360,000 compounds, 0.66% hits; in the data active means enhancement above about 30%; further: 0% is about no effect
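TRHR-expressing cells loaded with fluo-8 calcium dye were read kinetically (ex 480/em 530) during compound addition, then stimulated with an EC20 of TRH (10 nM final). Enhancement of the Gq-mediated intracellular calcium response was scored.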
D1 ag – human D1 receptor agonism. 360,000 compounds, 1% hits. HEK293 T-REx D1 cells, calcium flux, agonist mode. AID 504660. P21728. activation, % at 2 µM; further: 0% is about no effect
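Tetracycline-induced HEK293 TREx D1 cells, force-coupled to calcium signalling, were dye-loaded with a no-wash calcium kit. Compound was pin-added after a 10 s baseline. Fluorescence was read kinetically at 1 cycle/s for 180 s, with calcium rises flagged as agonism.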
D1 potentiator – human D1 dopamine receptor positive modulation. potentiation, % at 10 µM. P21728. HEK293 TREx D1 cells, calcium flux, dopamine EC20 potentiation. 360,000 compounds, 0.036% hits; in the data active means potentiation above about 30%; further: 0% is about no effect
D1 antagonist – blocks dopamine activation of the human D1 receptor; P21728; HEK293 TREx D1 cells, calcium flux, dopamine EC80; stronger effect = lower value; activity change, negative = inhibition, % at 10 µM; 360,000 compounds, 3.2% hits; AID 504652; in the data active means activity change below about -30%; further: on the % scale 0 is the no-effect control and ±100 the full control effect
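Calcium flux readout: force-coupled, inducible Hek293 Trex D1 line, cells induced overnight at 30 C with tetracycline, dye-loaded 30–90 min at RT. Antagonism scored against EC80 dopamine challenge given 180 s after compound.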
The depositor's hits bear a star; x = not tested or not shown; ! = a repeat was not active. Rows were chosen to be rich in hits. Some 4.6% of all compounds tested hit in one or more screens of this group. Unless noted, no stated cut-off is given here; in the data, active means activation above about 30%; inactive means the rest.

SMILES	TRHR ag	TRHR PAM	D1 ag	D1 potentiator	D1 antagonist
C=CCN(c1ccccc1)S(=O)(=O)c1cccc(C(=O)Nc2nnc(SCC)s2)c1	0	-3	1	-12	-85*
CC1Sc2ccc(S(=O)(=O)N3CCC(C(=O)NCCc4ccccc4)CC3)cc2NC1=O (stereo unspecified)	0	-4	8	-4	-7
CCOc1ccc(NC(=O)Cn2c(C)cc3ccccc3c2=O)cc1	0	-3	1	0	-2
CCOC(=O)c1ccccc1NC(=O)CSc1nc2cn(CC)nc2c(=O)n1Cc1ccc(Cl)cc1	3	5	1	2	-1
CC(C)n1c(SCC(=O)c2ccc(F)cc2)nc2c(sc3ccccc32)c1=O	0	-3	2	-3	8
COc1cccc(NC(=O)CN(C)C(=O)CNC(=O)c2ccccc2F)c1	1	-3	1	-1	-33*
CCOC(=O)c1cc(C)sc1NC(=O)CN1CCN(C(=O)c2ccco2)CC1	1	8	1	12	2
N#C/C(=C/c1ccc(-c2ccc(S(N)(=O)=O)cc2)o1)C(=O)Nc1ccccc1	1	-6	4	0	-12
C=CCc1ccc(OCC(O)CN2CCN(c3ccccc3)CC2)c(OC)c1 (stereo unspecified)	0	0	14	-11	-31*
Cc1ccc(C)c(Cn2c(=O)n(Cc3ccco3)c(=O)c3oc4ccccc4c32)c1	0	-3	1	-4	10
N[C@@H](Cc1ccccc1)C(=O)N1CCC(C(=O)NCC(=O)NCC(=O)O)CC1	1	5	2	-5	19
Cc1ccc(C(=O)CC2(O)C(=O)N(CCc3ccccc3)c3ccc(Cl)cc32)cc1 (stereo unspecified)	-1	22	23	-3	-13
O=C1[C@H]2C(c3ccccc3)=NN(c3ccccc3)[C@H]2C(=O)N1c1ccccc1	-1	-1	4	-8	-45*
COC(=O)Cc1cc(=O)[nH]c(/N=C(\N)Nc2ccc(C)cc2C)n1	0	17	5	-9	-32*
O/N=C(\Cc1cscn1)c1ccc(O)cc1O	0	17	4	14	-10
CCOC(=O)C(=O)Nc1ccc(OCc2ccccc2)cc1	-1	-5	6	-7	-13
O=C(Nc1ccc(CN2CCS(=O)(=O)CC2)cc1)c1ccc(C(F)(F)F)cc1	-1	-5	14	-13	-46*
CC(C)Cc1nn2c(=O)cc(COC(=O)c3ccc4c(c3)OCO4)nc2s1	0	-1	2	-3	3
CN(Cc1ccccc1F)C(=O)c1ccc(Oc2ccccc2)cc1	0	-7	3	-9	-31*
C#Cc1ccc(C(=O)NCc2ccc(N3CCCC3=O)cc2)cc1	0	5	6	-8	-32*
CCc1ccccc1NC(=O)Cn1nc(CC)n2c(cc3sccc32)c1=O	0	3	0	-2	2
Cc1cc2oc(=O)cc(CN3CCCCC3)c2cc1C	0	-2	1	1	-9
CCc1noc(C)c1C(=O)N1CCN(S(=O)(=O)c2c(C)c(C)cc(C)c2C)CC1	1	1	1	0	7
COc1ccc(-c2noc(N3CCC(C(=O)Nc4ccccc4Cl)CC3)n2)cc1	0	-2	3	-7	-34*
COc1ccc(-c2cnnn2-c2ccc(NC(=O)c3ccc(S(=O)(=O)N4CCCCC4)cc3)cc2)cc1OC	1	-6	6	-8	-34*
SMILES	TRHR ag	TRHR PAM	D1 ag	D1 potentiator	D1 antagonist
N#Cc1ccsc1NC(=O)CN1C(=O)NC2(CCCC2)C1=O	1	-26	1	-8	-33*
CC(=O)NC(CCCNC(=S)NC1CCCCC1)C(=O)O (stereo unspecified)	0	6	1	-3	-2
CC(C)(C)OC(=O)N1CCC(c2c(C(=O)NC3CCN(Cc4ccccc4)CC3)cnn2-c2cccc(F)c2)CC1	0	24	7	-2	-2
O=C(C1CCN(S(=O)(=O)c2cnc[nH]2)CC1)N1CCn2c1nc1ccccc12	0	-3	6	-4	-16
O=C1C2CC=CCC2C(=O)N1c1ncn[nH]1 (stereo unspecified)	-1	2	3	-1	0
COc1ccc(C(CNC(=O)c2ccc(-c3ccccc3)cc2)N(C)C)cc1OC (stereo unspecified)	4	10	14	-12	14
Cc1[nH]c2ccccc2c1C(=O)C(=O)N(C)C1CCCCC1	-1	1	5	-4	-53*
CCn1c(C)nnc1SCC(=O)Nc1cccc(Cl)c1	0	2	-4	0	-43*
c1ccc(-n2ncc3c(NCCN4CCOCC4)ncnc32)cc1	0	33*	1	7	-1
CC(=O)NCCOc1cccc2ccccc12	-2	3	6	-7	-2
COC(=O)c1ccccc1NS(=O)(=O)c1ccc(F)cc1	0	-6	-1	-2	-36*
Fc1cc(F)c(C2SCCN2C(=S)Nc2cccc(C(F)(F)F)c2)c(F)c1 (stereo unspecified)	16	-20	77*	-4	0
CC(O)CNc1nc2sc3c(c2c(=O)n1CCc1ccccc1)CCCCC3 (stereo unspecified)	1	5	1	-7	-23
CCNC(=O)c1c(C)oc2ncn(C)c(=O)c12	-1	-5	-1	5	14
Cc1ccccc1C(=O)Nc1ccc2c(c1)CCCN2C(=O)c1cccs1	-1	-6	5	-6	-37*!
C/C=C(\C)CN1CCc2cc(OC)c(OC)cc2C1	0	32*	9	-4	14
Cc1ccc(NC(=O)Cn2cc(C(=O)C3CC3)c3ccccc32)c(C)c1	1	36*!	-2	-3	0
O=C(OCC#CCSc1nnc(-c2cccc3ccccc23)o1)c1ccco1	-1	8	32*!	5	3
CSc1nn(CC(=O)Nc2cc(C)ccc2C)c(N)c1S(=O)(=O)c1ccccc1	0	-7	2	2	-24
Cc1ccc(CN(Cc2ccco2)C(=O)COc2ccc(C(C)C)cc2)cc1	-1	4	46*	1	-56*
COc1cc(NC(=O)c2noc3c2CCc2ccccc2-3)cc(OC)c1OC	1	10	-1	1	-4
Cc1cc(-c2csc3nc[nH]c(=S)c23)cc(C)c1C	-2	-7	17	-5	-49*
Cc1ccc(Cn2c(=O)n(Cc3ccccc3)c(=O)c3oc4ccccc4c32)cc1	0	36*	2	-4	10
COc1ccc(N(CC(=O)NC2CCCCC2)C(=O)c2ccc(C)s2)c(OC)c1	-1	-8	1	x	-35*
CN1CCN(CCCNC(=O)c2cn(C)c3ccc(S(=O)(=O)N(C)C)cc3c2=O)CC1	0	-4	4	-4	-6

High-throughput results: PubChem BioAssay, National Center for Advancing Translational Sciences (NCATS)
